This passage reports growth results from PubChem BioAssay (NCI).

About 83,000 compounds went through this panel and 20% of them were active in at least one assay; those are over-represented in the sample as a whole.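 Results are percent growth after 48 hours of single-concentration exposure. 100 means growth as in untreated cells, lower positive values show inhibition; negative values down to -100 show cell death.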 Values without a mark were called inactive. The source made the active and inactive calls. Rule for the calls: active = growth percent below 10; inactive = the rest.

Experiment in all cases: NCI-60 one-dose screen, 48 h (100 = growth as untreated, 0 = no growth, -100 = all killed)
What all share (conditions): 10 µM unless noted

Test [1] concerns SK-MEL-2 melanoma.
Test [2] has as its system EKVX NSCLC.
Test [3] has as its system SN12C renal.
The subject of test [4] is UO-31 renal.
In test [5] the test system is TK-10 renal.
Test [6] relates to ACHN renal.
Test [7] deals with CAKI-1 renal.
Test [8] concerns A498 renal.
Test [9] relates to CCRF-CEM leukemia.
Test [10] relates to MOLT-4 leukemia.

For the molecule `CCOC(=O)C1=C(CC(O)c2ccc(OC)cc2OC)NC(=O)NC1c1ccccc1` (stereo not given), the growth in [1] is 120%; in test [2], 105%; in test [3] it was 105%; in test [4] it was 95.8%; in test [5], 120%; in [6] it was 109%. For the same molecule, the growth was 92.2% in [7], 122% in [8], 95.3% in test [9] and 17.2% in test [10].
In the case of `COc1ccc(C(O)c2cc3c(N)c(C(=O)Nc4cccc5ccccc45)sc3nc2C)cc1` (stereo not given), the growth in test [1] is 35.8%; in test [2], 41.8%; in test [3], 14.4%; in test [4], 25.8%; in test [5] it was 63.8%; in test [6], 22%. In addition, the growth in test [7] was 15.5%; in test [8] it was -13.1% (active); in test [9], 13.2%; in test [10], 10.9%.
Consider `Cc1[nH]c(C(=O)Nc2ccccc2OC2CCN(CCN3CCOCC3)CC2)c(Cl)c1Cl`, for which the growth in test [1] was 101%; in [2] it was 86%; in test [3], 97.7%; in test [4], 51.9%; in test [5] it was 69.7%; in test [6] it was 94.7%. In addition, the growth in test [7] was 84%; in test [8], 71.6%; in test [9] it was 89.4%; in test [10], 72.6%.
Take `Fc1cccc(CNc2c3ccccc3nc3ccccc23)c1`: the growth in test [1] was 81.4%; in test [2], 32%; in test [3], 32.8%; in [4], 24%; in test [5], 64.1%; in test [6] it was 17.1%. Besides, the growth in test [7] is 27%; in test [8], -12.6% (active); in [9] it was 46.3%; in [10], 14.9%.
With `COc1ccc(/C=C/C(c2cc(OC)c(OC)c(OC)c2)n2cncn2)cc1O` (stereo not given), the growth in test [1] is 18.2%; in test [2], 59.4%; in [3], 49.6%; in test [4], 54.2%; in [5] it was 41.2%; in test [6], 63.1%. Further, the growth in [7] is 34.5%; in test [8] it was 19.8%; in test [9], 6.31% (active); in test [10], 21.8%.
In the case of `CSc1nc2ccc(C)cc2cc1/C=C1/C=C(c2ccccc2)NC1=O`, the growth in [1] was 89.5%; in [2], 61.4%; in test [3] it was 32.6%; in test [4], 12.8%; in [5] it was -6.59% (active); in test [6] it was -52.8% (active). Further, the growth in test [7] is 5.73% (active); in test [8], 41.7%; in test [9] it was 48.3%; in [10], 44.1%.
As to `Cc1cc(Cl)nc(N2CCN(CCNc3ccnc4cc(Cl)ccc34)CC2)n1`, the growth in [1] was 61.1%; in test [2] it was 44.8%; in test [3], 71.2%; in test [4] it was 32.4%; in [5] it was 48.2%; in [6], 58.2%. For the same molecule, the growth in test [7] is 44.6%; in [8] it was 42.4%; in test [9] it was 63.1%; in test [10], 32.6%.
Consider `CC(C)(C)OC(=O)CN1CCc2c(sc3ncnc(N4CCN(c5ccc(F)cc5)CC4)c23)C1`, for which the growth was 92.1% in test [1]; 95.5% in [2]; 91.6% in test [3]; 51.7% in [4]; 100% in test [5]; 85.7% in [6]. Besides, the growth in [7] is 80.6%; in [8], 68.7%; in test [9] it was 59.2%; in test [10], 53.4%.
In the case of `COc1ccc(Oc2ccc(/C=C/C(=O)c3cc4ccccc4oc3=O)cc2)cc1`, the growth in test [1] was 102%; in test [2], 94.5%; in test [3], 86.1%; in test [4] it was 48%; in [5], 147%; in test [6] it was 91.3%. In addition, the growth was 74.8% in test [7], 121% in [8], 28.1% in [9] and 57.9% in test [10].
On to `NS(=O)(=O)c1ccc(C(=O)N=Nc2c(O)[nH]c3ccc(Cl)cc23)cc1`, for which the growth in [1] is 105%; in test [2], 95.8%; in [3], 94.9%; in test [4], 83.8%; in test [5], 115%; in test [6], 107%. For the same molecule, the growth in [7] was 92.6%; in test [8], 75.3%; in test [9], 99.7%; in test [10], 107%.
For `COc1ccc(C/C(C)=C(\c2ccc(Cl)cc2)c2ccc(OCCN3CCCC3)cc2)cc1`, the growth in test [1] is 96.8%; in test [2], 96.7%; in [3], 82.7%; in test [4] it was 66.3%; in [5] it was 87.6%; in test [6], 94.8%. The growth in test [7] was 83.4%; in [8] it was 110%; in test [9], 57.2%; in test [10] it was 44.6%.
For `CCC(C)(C)c1ccc(Nc2ccc(Nc3ccc(C(C)(C)CC)cc3)cc2)cc1`, the growth was 95.9% in test [1]; 98.6% in [2]; 96.7% in test [3]; 62.5% in test [4]; 103% in test [5]; 97% in [6]. The growth in test [7] was 71%; in test [8] it was 121%; in test [9], 87.9%; in test [10], 76%.
Turning to `O=C(Cc1ccc(/C=C/C(=O)c2ncc[nH]2)cc1)Nc1cc(F)c(F)c(F)c1`, the growth in test [1] was 114%; in test [2], 92.7%; in test [3], 56.2%; in [4], 46.7%; in test [5] it was 87.5%; in [6], 93.2%. The growth in test [7] is 56.2%; in test [8], 84.8%; in test [9] it was 20.3%; in [10], 26.7%.
`CCOC(=O)c1ccc[nH]1`: the growth in [1] was 99.3%; in test [2], 97.1%; in test [3] it was 105%; in test [4], 91.8%; in test [5], 98.3%; in [6], 90.4%. The growth in test [7] was 74.3%; in test [8] it was 101%; in [9] it was 92.1%; in test [10] it was 102%.
